Assay [1] has as its target Ubiquitin carboxyl-terminal hydrolase 1 (Homo sapiens) (UniProt O94782). The assay can be described thus: Inhibitors of USP1/UAF1: Pilot qHTS (AID 504865). Also: nearly all actives have a fitted effect of over 35% in size. Also: potency is read from the fitted curve at half-maximal effect. In short, it runs like this: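 Kinetic fluorescence assay: 1nM USP1/UAF1, 15 min compound preincubation, then 150nM Ub-Rho; 480/540 nm.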
On the technique in general: qHTS replaces the single test concentration by a dilution series.

Assay [2] addresses Luciferin 4-monooxygenase (Photinus pyralis) (UniProt P08659). The assay can be described thus: Biochemical firefly luciferase enzyme assay for NPC (AID 624030).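 Also: purified P. pyralis luciferase at 10 nM with luciferin and ATP substrate; 0% = DMSO and -100% = full luciferase inhibition by PTC124 control; nearly all actives have a fitted effect of over 70% in size.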 In short, it runs like this: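 Purified P. pyralis luciferase at 10 nM in 50 mM Tris Acetate (final), luminescence read within 5 minutes of enzyme addition to compounds. Activity normalised to PTC124 versus DMSO; concentration-response curves classed by r2, magnitude and activity.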

Assay [3] can be described thus: qHTS profiling for inhibitors of Plasmodium falciparum proliferation (AID 504749). Also: potency is read from the fitted curve at half-maximal effect.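 As to activity, negative = inhibition: 0% = DMSO vehicle and full inhibition = artemisinin control.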 As to all read-outs here: nearly all actives have a fitted effect of over 60% in size. Conditions: P. falciparum in erythrocytes, SYBR Green DNA, 72 h; for activity, negative = inhibition: at 28.7 µM (top of the series). In short, it runs like this:
(§1)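 P. falciparum-infected erythrocytes (0.3% parasitemia, 2.5% hematocrit) incubated with compound 72 h at 37 C, 5% CO2. Parasite DNA detected by SYBR Green after lysis, overnight at room temperature; normalised to 0.29 uM artemisinin and DMSO.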

The test system of assay [4] is ATS189. The assay is described as above. The conditions noted are these: P. falciparum in erythrocytes, SYBR Green DNA, 72 h; series mostly up to 28.7 µM. The procedure, abridged:
as §1

Assay [5] has as its system CP185. The assay is described as above. Conditions: P. falciparum in erythrocytes, SYBR Green DNA, 72 h; series mostly up to 28.7 µM. The procedure, abridged:
as §1

Assay [6] concerns CP201. The assay is described as above. The conditions noted are these: P. falciparum in erythrocytes, SYBR Green DNA, 72 h; series mostly up to 28.7 µM. The procedure, abridged:
as §1

The subject of assay [7] is CP238. Described as above. Conditions: P. falciparum in erythrocytes, SYBR Green DNA, 72 h; series mostly up to 28.7 µM. The procedure, abridged: as §1
Assay [8] deals with CP252. The description is as above. The conditions noted are these: P. falciparum in erythrocytes, SYBR Green DNA, 72 h; series mostly up to 28.7 µM. The procedure, abridged:
as §1

In assay [9] the test system is CP265. Described as above. The conditions noted are these: P. falciparum in erythrocytes, SYBR Green DNA, 72 h; series mostly up to 28.7 µM. The procedure, abridged:
as §1

In assay [10] the test system is CP286. The assay is described as above. The conditions noted are these: P. falciparum in erythrocytes, SYBR Green DNA, 72 h; series mostly up to 28.7 µM. The procedure, abridged:
as §1

For assay [11], the system named is CP305. The description is as above. Conditions: P. falciparum in erythrocytes, SYBR Green DNA, 72 h; series mostly up to 28.7 µM. The procedure, abridged: as §1
Assay [12] has as its system CP325. The description is as above. The conditions noted are these: P. falciparum in erythrocytes, SYBR Green DNA, 72 h; series mostly up to 28.7 µM. The procedure, abridged: as §1
For assay [13], the system named is FAB9. The description is as above. The conditions noted are these: P. falciparum in erythrocytes, SYBR Green DNA, 72 h; series mostly up to 28.7 µM. In short, it runs like this: as §1
Assay [14] relates to PC15. Described as above. Conditions: P. falciparum in erythrocytes, SYBR Green DNA, 72 h; series mostly up to 28.7 µM. In short, it runs like this:
as §1

Assay [15] deals with PC49. The assay is described as above. Conditions: P. falciparum in erythrocytes, SYBR Green DNA, 72 h; series mostly up to 28.7 µM. In short, it runs like this:
as §1

In assay [16] the target is Cytochrome P450 3A4 (Homo sapiens) (UniProt P08684). The assay can be described thus: qHTS Assay for Inhibitors and Substrates of Cytochrome P450 3A4 (AID 884). Also: nearly all actives have a fitted effect of over 50% in size. Also: potency is read from the fitted curve at half-maximal effect. The procedure, abridged:
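20 nM human CYP3A4 with 25 uM Luciferin-PPXE (at KM) in 200 mM KPO4, preincubated 10 min with compound; NADPH regeneration started a 60 min RT reaction. Luciferin detected by luminescence, normalized to 57 uM ketoconazole as full inhibition.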

The target is the same in assay [17]. The assay can be described thus: qHTS Assay for Activators of Cytochrome P450 3A4 (AID 885). Also: nearly all actives have a fitted effect of over 65% in size. The procedure, abridged:
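20nM CYP3A4 + 25uM Luciferin-PPXE (=KM), 200mM KPO4; cpd 10 min RT; NADPH regen, 60 min RT; stop w/ detection buffer, 20 min; luminescence. Normalized to 57 uM ketoconazole.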

Assay [18] concerns the target DNA dC->dU-editing enzyme APOBEC-3G (Homo sapiens) (UniProt Q9HC16). The assay can be described thus: qHTS for inhibitors of Vif-A3G interactions: Validation (AID 588379). Also: 0% is about no effect. In short, it runs like this:
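HeLa cells stably expressing Vif and A3G-eYFP, 700 cells/well, incubated overnight at 37 deg C, then exposed to compound overnight at 37 deg C. Inhibition of Vif-mediated degradation read as increased yellow fluorescence (Ex 488/Em 500-530) by laser-scanning cytometry.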

Assay [19] is described as follows: Confirmation and Secondary Assay for Modulators of Hemoglobin Beta Chain Splicing at IVS2 654 locus (AID 910).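 Also: HeLa cells stably carrying EGFP split by mutant beta-globin IVS2-654 intron; % of control where 0% means no effect.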 In short, it runs like this:
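HeLa cells stably expressing EGFP interrupted by β-globin IVS2-654 intron, seeded overnight in Opti-MEM/2% FCS, then treated 2 days at 37 °C. Restored splicing read as total peak GFP intensity per well by laser scanning cytometry (488 nm excitation, 500–520 nm emission); 500 nM antisense PNA as control.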

A number with no mark means an inactive call. Inconclusive results are not listed. The source made the active and inactive calls. Calls follow the shape of the dose curve; as a rule, active = well fitted curve in the direction sought with a large enough effect; inconclusive = small, poorly fitted or top-dose-only effect, or another doubt; inactive = no such curve, though single readings can be large; an effect the other way counts as inactive or inconclusive. Bridge positions count the residues as written; N and C are the ends. Square brackets hold non-standard residues; d marks the D form. Peptide text beside a SMILES is read from it. * marks the point of attachment. ξ: configuration not given here. ξDab(CH2SO3H) = NC(CCNCS(=O)(=O)O)C(=O)O; Heptanoyl(6-Me) = CC(C)CCCCC(=O)*; Orn = NCCC[CH](N)C(=O)O; Dab = NCC[CH](N)C(=O)O

Chain of Ubiquitin carboxyl-terminal hydrolase 1 (Homo sapiens) (O94782 whole entry, looked up): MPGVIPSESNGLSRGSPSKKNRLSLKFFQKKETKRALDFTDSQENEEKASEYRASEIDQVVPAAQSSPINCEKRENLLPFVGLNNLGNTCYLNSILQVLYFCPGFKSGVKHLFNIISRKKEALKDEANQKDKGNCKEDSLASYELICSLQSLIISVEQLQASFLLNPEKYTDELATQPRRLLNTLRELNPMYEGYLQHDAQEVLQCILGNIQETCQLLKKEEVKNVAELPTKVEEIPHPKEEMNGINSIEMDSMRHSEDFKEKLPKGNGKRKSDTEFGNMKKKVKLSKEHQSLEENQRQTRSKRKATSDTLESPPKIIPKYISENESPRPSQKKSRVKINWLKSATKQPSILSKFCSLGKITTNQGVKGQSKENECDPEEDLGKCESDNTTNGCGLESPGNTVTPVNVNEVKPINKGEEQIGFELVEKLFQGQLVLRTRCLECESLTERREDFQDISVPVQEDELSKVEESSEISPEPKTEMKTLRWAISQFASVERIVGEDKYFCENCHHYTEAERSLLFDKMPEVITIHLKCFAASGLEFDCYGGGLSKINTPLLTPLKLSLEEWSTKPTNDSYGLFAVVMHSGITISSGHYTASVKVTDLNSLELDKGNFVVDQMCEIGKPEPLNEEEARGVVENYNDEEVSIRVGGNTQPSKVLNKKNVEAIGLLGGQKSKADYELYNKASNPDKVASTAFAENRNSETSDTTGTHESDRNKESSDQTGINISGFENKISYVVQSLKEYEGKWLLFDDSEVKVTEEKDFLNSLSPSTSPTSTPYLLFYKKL
Chain of DNA dC->dU-editing enzyme APOBEC-3G (Homo sapiens) (Q9HC16 whole entry, looked up): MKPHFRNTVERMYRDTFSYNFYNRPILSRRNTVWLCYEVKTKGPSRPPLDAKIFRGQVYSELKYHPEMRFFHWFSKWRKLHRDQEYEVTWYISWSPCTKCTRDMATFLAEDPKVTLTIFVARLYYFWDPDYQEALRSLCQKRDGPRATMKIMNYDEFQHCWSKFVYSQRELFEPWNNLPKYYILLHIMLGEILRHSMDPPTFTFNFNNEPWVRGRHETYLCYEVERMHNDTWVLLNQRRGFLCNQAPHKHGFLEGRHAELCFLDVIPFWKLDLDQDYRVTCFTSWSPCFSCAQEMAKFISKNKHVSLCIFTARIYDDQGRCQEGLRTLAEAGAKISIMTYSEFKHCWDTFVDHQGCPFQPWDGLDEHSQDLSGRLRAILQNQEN
Chain of Luciferin 4-monooxygenase (Photinus pyralis) (P08659 whole entry, looked up): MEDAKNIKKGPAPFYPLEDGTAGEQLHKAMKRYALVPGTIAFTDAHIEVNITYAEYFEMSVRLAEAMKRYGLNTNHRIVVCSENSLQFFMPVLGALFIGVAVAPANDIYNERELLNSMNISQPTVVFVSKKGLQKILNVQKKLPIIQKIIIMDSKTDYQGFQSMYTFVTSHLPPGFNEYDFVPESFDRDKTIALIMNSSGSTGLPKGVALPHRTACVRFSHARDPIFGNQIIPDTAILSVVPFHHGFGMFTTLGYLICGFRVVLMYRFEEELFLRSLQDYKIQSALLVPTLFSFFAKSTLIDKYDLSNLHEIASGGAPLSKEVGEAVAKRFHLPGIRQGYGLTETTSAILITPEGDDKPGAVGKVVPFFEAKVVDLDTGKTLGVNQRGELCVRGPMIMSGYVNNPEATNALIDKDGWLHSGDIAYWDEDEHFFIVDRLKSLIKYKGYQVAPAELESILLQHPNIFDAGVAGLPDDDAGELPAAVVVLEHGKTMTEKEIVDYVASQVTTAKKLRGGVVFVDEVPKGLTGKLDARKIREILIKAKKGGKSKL
Chain of Cytochrome P450 3A4 (Homo sapiens) (P08684 whole entry, looked up): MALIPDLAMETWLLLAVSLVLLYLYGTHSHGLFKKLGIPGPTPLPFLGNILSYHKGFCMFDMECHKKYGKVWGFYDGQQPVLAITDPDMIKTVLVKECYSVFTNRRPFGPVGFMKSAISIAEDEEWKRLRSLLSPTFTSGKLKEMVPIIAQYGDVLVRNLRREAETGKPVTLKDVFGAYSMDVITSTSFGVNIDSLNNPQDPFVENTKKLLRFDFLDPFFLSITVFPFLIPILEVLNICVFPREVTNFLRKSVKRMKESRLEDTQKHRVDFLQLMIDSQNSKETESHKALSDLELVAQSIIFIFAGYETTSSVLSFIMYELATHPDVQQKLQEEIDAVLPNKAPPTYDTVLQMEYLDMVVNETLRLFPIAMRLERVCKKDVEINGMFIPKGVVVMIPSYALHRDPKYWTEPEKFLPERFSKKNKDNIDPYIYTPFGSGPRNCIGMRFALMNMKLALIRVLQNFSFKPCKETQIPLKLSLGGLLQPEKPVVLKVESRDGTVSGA

Consider `CCOC(=O)C(CS)NCCN[C@@H](CS)C(=O)OCC` (stereo not given in full), for which the Potency entry in [1], in [2], in [4], in assay [5], in [6] and in assay [7] was “inactive” in each case. Moreover, the Potency entry in assay [8], in [9], in assay [10], in assay [11], in assay [12] and in [13] was “inactive” each time. Moreover, the Potency entry in assay [14] and in [15] was “inactive” each time. Moreover, the activity, negative = inhibition in assay [3] (parasite line A) was -2.53%; in [3] (parasite line B), -3.46%.

Take `O=C(O)c1ccccc1-c1c2cc(Br)c(=O)c(Br)c-2oc2c(Br)c(O)c(Br)cc12`: the Potency entry in assay [1], in [4], in [5], in [6], in [7] and in assay [8] was “inactive” in each case. Further, the Potency result in assay [9], in [10], in assay [11], in assay [12], in assay [13] and in assay [14] was “inactive” throughout. In addition, the Potency result in [15] is “inactive”. The activity, negative = inhibition in [3] (parasite line A) is 7.94%; in assay [3] (parasite line B), -13.6%.

Take `COc1ccc2c(c1OC)C(Cc1ccccc1)N1CCc3cc4c(cc3C1=C2)OCO4` (stereo not given): the results for the Potency in assay [16] and in assay [1] were 199 nM (active) and 39800 nM (active), respectively. Moreover, the Potency result in [17] and in assay [18] was “inactive” each time.

On to `CC(C)CC1NC(=O)C(CCCN)NC(=O)C(C(C)C)NC(=O)C2CCCN2C(=O)C(Cc2ccccc2)NC(=O)C(CC(C)C)NC(=O)C(CCCN)NC(=O)C(C(C)C)NC(=O)C2CCCN2C(=O)C(Cc2ccccc2)NC1=O` (stereo not given) (cyclo(FPV[Orn]LFPV[Orn]L); configuration not given here), for which the Potency entry in assay [16], in assay [1] and in assay [2] was “inactive” each time. For the same molecule, the outcome in assay [19] was inactive. Moreover, the Potency in assay [3] (parasite line A) was 1.3 nM (active); in [3] (parasite line B), 1.3 nM (active); in [4], 2.2 nM (active); in [5], 2.8 nM (active); in assay [6], 3.4 nM (active); in assay [7], 1.6 nM (active). Besides, the Potency is 1.3 nM (active) in [8]; 1.1 nM (active) in [9]; 0.8 nM (active) in assay [10]; 1.9 nM (active) in assay [11]; 1.1 nM (active) in assay [12]; 10 nM (active) in assay [13]. The Potency is 5.6 nM (active) in [14] and 7.1 nM (active) in [15].

Take `COc1ccc(-c2oc3cc(OC)ccc3c(=O)c2O)cc1`: the Potency entry in assay [1] and in assay [18] was “inactive” throughout.

`Cc1ccc2oc(-c3ccccc3)cc(=O)c2c1`: the Potency result in assay [1] and in assay [18] was “inactive” in each case.

For `CCC(C)C1NC(=O)C(CCNCS(=O)(=O)O)NC(=O)C(NC(=O)C(CCNCS(=O)(=O)O)NC(=O)C(NC(=O)C(CCNCS(=O)(=O)O)NC(=O)CCCCC(C)C)C(C)O)CCNC(=O)C(C(C)O)NC(=O)C(CCNCS(=O)(=O)O)NC(=O)C(CCNCS(=O)(=O)O)NC(=O)C(C(C)CC)NC1=O` (stereo not given) ({Heptanoyl(6-Me)}-[ξDab(CH2SO3H)]T[ξDab(CH2SO3H)][Dab][ξDab(CH2SO3H)]II[ξDab(CH2SO3H)][ξDab(CH2SO3H)]T; lactam 4-C; configuration not given here), the Potency entry in [16], in assay [2], in assay [4], in assay [5], in assay [6] and in [7] was “inactive” in each case. Also, the Potency entry in assay [8], in assay [9], in [10], in assay [11], in [12] and in [13] was “inactive” each time. In addition, the Potency entry in assay [14] and in assay [15] was “inactive” each time. The result in assay [19] was inactive. Moreover, in assay [1], the Potency is 44700 nM (active). Further, the activity, negative = inhibition in [3] (parasite line A) was -19.4%; in assay [3] (parasite line B) it was 8.48%.

The values are drawn from PubChem BioAssay (NCATS).
